This is an account of results in PubChem BioAssay AID463173 (ICCB-Longwood Screening Facility, Harvard Medical School, 2010).

The campaign covered roughly 52,000 compounds. About 4,300 (8.3%) were called active. For the sample, actives were picked, then their nearest neighbours and some compounds at random. Values without a mark were called inactive. No stated cut-off is given here; in the data, active means survival mostly below about 52% (no sharp cut-off); inactive means mostly above about 56%.

The experiment has as its system DeltatarO mutant. Briefly: growth inhibition of S. aureus wild type versus tarO mutant, primary screen, teichoic acid synthesis inhibitors, RN4220, OD600 (AID 463173). The conditions noted are these: OD600, 18 h, hits give low values, screened at 18.75 µg/mL (by protocol).
With `CCOC(=O)Cn1c(=O)n(CC2CCCO2)c2nc(-c3cccc(C)c3)nc(C(N)=O)c21` (configuration not stated), the survival is 79%.

On to `COCCNC(=O)c1cc2ccccc2o1`, for which the survival is 104%.

As for `COc1cc(NC(=O)Cn2cnc3c2c(=O)n(C)c(=O)n3C)c(OC)cc1Cl`, the survival was 65%.

Regarding `NCC1Cc2ccccc2O1` (configuration not stated), the survival is 103%.

Regarding `Cc1c(C(=O)NCc2ccccc2)sc2nc3n(c(=O)c12)CCCCC3`, the survival was 56%.

Regarding `COc1ccc(CNC(=O)C(=O)NCC(c2ccco2)S(=O)(=O)c2cccs2)cc1` (configuration not stated), the survival is 60%.

Consider `CCCN1C(=O)c2[nH]nc(-c3ccc(F)cc3)c2C1c1ccc(O)c(OCC)c1` (configuration not stated), for which the survival is 51%.

As to `COc1ccc(OC)c(C2C(C(N)=O)=C(C)Nc3nc(-c4cccc(Cl)c4)nn32)c1` (configuration not stated), the survival was 113%.

Consider `CCOC(=O)c1ccc(N2CCN(c3ccc(F)cc3)CC2)c(NC(=O)Nc2cccc(OC)c2)c1`, for which the survival was 70%.

In the case of `COc1ccc(S(=O)(=O)Nc2ccc3c(c2)N(C(C)=O)CCC3)cc1F`, the survival was 85%.

For the compound `CC(NC(=O)C(=O)Nc1c2c(nn1-c1ccc(F)cc1)CSC2)c1ccccc1` (configuration not stated), the survival is -2% (active).

Take `COc1cccc(-c2nnc3n(Cc4ccc(F)cc4)c(=O)c4ccccc4n23)c1`: the survival is 84%.

With `CCCCOc1ccc(C(=O)NCCc2csc3nc(-c4ccccc4F)nn23)cc1`, the survival is 84%.

Consider `COc1ccc(N2CCN(c3ccc(-c4nc(-c5cccc(C)c5)no4)cc3[N+](=O)[O-])CC2)cc1`, for which the survival is 75%.

Consider `CCOc1ccc(NC(=O)C(=O)NCCc2csc3nc(-c4ccccc4F)nn23)cc1`, for which the survival was -1% (active).

Consider `Cc1ccc(NC(=O)CCS(=O)(=O)c2cc(Br)cc3c2N(C(=O)C2CC2)CC3)cc1`, for which the survival was 90%.

As to `CC1=C(C(=O)OCC2CCCCC2)C(c2ccc(Cl)cc2Cl)CC(=O)N1` (configuration not stated), the survival was 82%.

Consider `COc1ccc(C(=O)NCCc2sc(-c3cccc(F)c3)nc2C)cc1`, for which the survival was 67%.

Consider `Cc1ccc(C)c(N2CCN(c3nc4ccc(C)cc4nc3-n3nc(C)cc3C)CC2)c1`, for which the survival is 102%.

Consider `COCCCNC(=O)CSc1nc2c(sc3ccccc32)c(=O)n1CCc1ccccc1`, for which the survival was 72%.

Turning to `COc1cccc(CNC(=O)CN2C(=O)COc3ccc(S(=O)(=O)Nc4ccccc4)cc32)c1`, the survival was 77%.

As for `Cc1ccc(NC(=O)c2cc(S(=O)(=O)NCCC3=CCCCC3)ccc2F)cc1C`, the survival is 20% (active).

In the case of `CCOc1ccc(-c2cc3nc(C4CCN(C(=O)OC(C)(C)C)CC4)c(C(=O)Nc4cccc(Cl)c4C)cn3n2)cc1`, the survival is 81%.

With `COc1ccc(NS(=O)(=O)c2ccc3c(c2)CCN3C(=O)C2CC2)cc1OC`, the survival is 86%.

As for `Cc1cc(C)n(-c2nc3ccccc3nc2Nc2cccc(C(=O)NCCc3ccccc3)c2)n1`, the survival is 93%.

With `CCC(Nc1ccc(-c2nc(-c3cccnc3)no2)cc1[N+](=O)[O-])c1ccccc1` (configuration not stated), the survival was 64%.

Consider `Cc1ccc(CNC(=O)C2CCCN(S(=O)(=O)c3cn(C)cn3)C2)cc1` (configuration not stated), for which the survival was 94%.

Turning to `COc1ccc(-c2noc(-c3cccnc3NCc3ccco3)n2)cc1`, the survival is 98%.

For `CCOc1ccccc1NC(=O)c1c(NC(=O)c2cccc(C)c2)sc2c1CCCC2`, the survival is 76%.

Take `Cc1ccc(-c2cc3ncc(C(=O)c4cc([N+](=O)[O-])ccc4O)cn3n2)cc1`: the survival was 8% (active).

As to `O=C(Nc1ccc(F)c(F)c1)c1cc(S(=O)(=O)NC2CCCCCC2)ccc1F`, the survival is 54%.

In the case of `COc1ccc(-n2ccnc2SCC(=O)Nc2ccc3c(c2)OCO3)cc1`, the survival was 105%.

Take `CCOc1ccc(CCNC(c2nnc(-c3ccccc3)o2)c2ccccc2Cl)cc1OCC` (configuration not stated): the survival was 1% (active).

For `COCCCNC(=O)c1nn(-c2ccc(C)cc2)nc1CO`, the survival was 82%.

As for `Cc1cccc(CC(=O)Nc2ccc3nc(N4CCC(C)CC4)cc(C)c3c2)c1`, the survival was 4% (active).

In the case of `CN1CCN(c2nc3c(S(=O)(=O)c4ccccc4)nnn3c3ccsc23)CC1`, the survival is 86%.

As for `Cc1cc2oc(C(=O)Nc3nc(-c4ccccc4)ns3)c(C)c2cc1Cl`, the survival is 45% (active).

With `COc1ccc(/C=C/c2nc(-c3ccccc3O)n(-c3ccccc3)n2)cc1OC`, the survival is 13% (active).

Regarding `Cc1ccc(Cn2c(C(=O)O)c(CNCc3cccs3)c3ccc(C)cc32)cc1`, the survival is 48% (active).

As for `O=C(c1ccc2c(c1)N(Cc1ccc(Cl)cc1)C(=O)c1ccccc1S2(=O)=O)N1CCc2ccccc21`, the survival is 120%.

Regarding `Cc1ccc(Cn2c(C(=O)NCc3ccccc3Cl)cc3sccc32)cc1`, the survival was 86%.

As to `Cc1ccc(-c2cn3nc(N4CCCC(C(=O)NCc5ccc(F)cc5)C4)sc3n2)cc1` (configuration not stated), the survival was 86%.

As to `O=C(NCCc1nc2ccccc2n1Cc1ccc(F)cc1)c1ccco1`, the survival was 47%.

Consider `O=C(N/N=C1/CSC(=O)N1Cc1cccs1)c1cccs1`, for which the survival was 75%.

Turning to `COc1ccc(N(C(=O)c2ccc(Cl)cc2)S(=O)(=O)c2ccc(C)cc2)cc1`, the survival was 68%.

For the compound `COc1ccccc1NC(=O)CSc1nnc2c3ccccc3n(C(C)C)c2n1`, the survival was 33% (active).

With `CN(C1CCCCC1)S(=O)(=O)c1ccc(C(=O)Nc2sc3c(c2C(N)=O)CC(C)(C)NC3(C)C)cc1`, the survival is 84%.

Take `CCc1ccccc1NC(=O)c1nc(-c2ccncc2)no1`: the survival was 46%.

On to `CCc1cc(=O)[nH]c(SCc2nc(-c3ccccc3)no2)n1`, for which the survival was 95%.

Take `COc1ccccc1NC(=O)CCN1CCC(C(N)=O)CC1`: the survival was 193%.

`C#CCn1c(/C=C/c2ccc(Cl)cc2)nc2ccccc21`: the survival is 10% (active).

For the compound `Cc1ccc(-n2nc(C(=O)NCc3ccc(F)cc3Cl)c3c4ccccc4n(C)c3c2=O)cc1`, the survival is 131%.

With `CCc1ccc(C2c3c(-c4cc(C)ccc4O)n[nH]c3C(=O)N2CCO)cc1` (configuration not stated), the survival is 61%.

Regarding `CCN(c1ccc(OC)cc1)S(=O)(=O)c1nnc(NC(=O)c2ccccc2Cl)s1`, the survival is 46% (active).

Take `CC(C)CC(=O)Nc1nc2c(s1)CC(C(C)(C)C)CC2` (configuration not stated): the survival is 102%.

On to `Cc1ccc(NC(=O)C(C)Sc2nnc(C3CCCCC3)n2C)cc1` (configuration not stated), for which the survival is 109%.

Turning to `Cc1ccc(NC(=O)c2sc3ccccc3c2Cl)cc1`, the survival was 66%.
